Results on 53 molecules are retold here after PubChem BioAssay AID686978 (National Center for Advancing Translational Sciences (NCATS), 2013).

The whole screen tested about 420,000 compounds, of which about 64,000 (15%) were called active. About 27% were inconclusive and are not listed. Calls follow the shape of the dose curve; as a rule, active = well fitted inhibition curve with a large enough effect; inconclusive = small, poorly fitted or top-dose-only effect; inactive = flat fitted curve, though single readings scatter. A selection follows.
% is scaled to controls: 0 for no effect and ±100 for the full control effect; potency is read from the fitted curve at half-maximal effect.

The nature of the test: qHTS for Inhibitors of human tyrosyl-DNA phosphodiesterase 1 (TDP1): qHTS in cells in absence of CPT. Also: nearly all actives have a fitted effect of over 55% in size. As to conditions: DT40 Tdp1-/- hTDP1 cells, no CPT, ATP luminescence, 48 h; activity change, negative = growth inhibition: at 46.2 µM (top of the series). An excerpt:
Human tyrosyl-DNA phosphodiesterase 1 (TDP1) is a novel repair gene, and we propose to use it as a new target for anticancer drug development. TDP1 is not an essential protein, but under treatment with topoisomerase I poison (camptothecin: CPT), TDP1 works as a critical factor for cell survival. To directly identify novel TDP1 inhibitors active in a cellular environment, we have knocked-out the Tdp1 gene in chicken DT40 cells (Tdp1-/-) and generated a complemented counterpart cells that contains a stable transfection of the human TDP1 gene (Tdp1-/-;hTDP1 cells). For the primary screen, Tdp1-/-;hTDP1 cells will be exposed to small molecules in the presence or absence of CPT, and their growth kinetics will be evaluated after 48 hours by measuring ATP activity. […] The hit compounds will then be evaluated in the presence or absence of CPT using Tdp1-/- cells. […] In tertiary assays, biochemical gel-based assays will be used to assess whether the hit compounds specifically target TDP1.
To this end, we have screened this cell line against the MLSMR in two primary screens. In one screen we add CPT and in the other we screen in the absence of CPT; this AID represents the screen where CPT was absent.
NIH Chemical Genomics Center [NCGC]
NIH Molecular Libraries Probe Centers Network [MLPCN]
Assay Submitter (PI): Yves Pommier, NCI
DT40-hTDP1 cells without 20 nM Camptothecin (add 20 microL of DMSO in 1 L of cell culture medium) were dispensed at 400 cells/5microL/well in tissue culture treated 1536-well white wall/solid bottom assay plates (Greiner Bio-One North America, NC, U.S.A.) using a Multidrop Combi 8 channel dispenser (Thermo Fisher, Waltham, MA, USA). 23 nL compounds and controls were transferred using the pin tool (Kalypsys, San Diego, CA, USA) to the assay plates. The assay plates were then incubated at 37 masculineC for a minimum 48 hr. Three microL of Cell Titer Glo solution was added to the plates and incubated at RT in dark for 30 min. Luminescence was read using ViewLux (Perkin Elmer) with 1 sec exposure slow speed, high gain and 2x binning.
Take `O=C(CCc1ccccc1)Nc1nn[nH]n1`: the “activity change, negative = growth inhibition” value is -2.74% (inactive).

Take `Cc1cccc(NC(=O)CCN2CC(C)CC(C)C2)c1` (stereo not drawn): the “activity change, negative = growth inhibition” value was 13.4% (inactive).

Turning to `CCOc1ccccc1C(=O)Nc1ccc(S(=O)(=O)N2CCCCC2c2cccnc2)cc1` (stereo not drawn), the Potency was 18.4 µM (active).

Regarding `CCc1cccc(CC)c1NC(=S)Nc1ccc2cn[nH]c2c1`, the “activity change, negative = growth inhibition” value is -26.7% (inactive).

Take `Cc1ccc2c(c1)c1c(c(=O)n(-c3ccccc3)c(=O)n1CC(=O)c1ccc(Cl)cc1)n2C`: the “activity change, negative = growth inhibition” value is -11.5% (inactive).

For `Cc1cc(C(=O)N/N=C/c2ccc(N3CCOCC3)cc2)c(C)o1`, the “activity change, negative = growth inhibition” value was -28.1% (inactive).

For `Cc1cccc(N2CCN(C(=O)c3cnc(N4CCCC4)nc3C)CC2)c1C`, the Potency was 20.6 µM (active).

Consider `Cc1ccc(SCC(=O)c2sc(-c3ccccc3)nc2C)cc1`, for which the “activity change, negative = growth inhibition” value was -24.2% (inactive).

With `COc1ccccc1C(=O)NCCC(=O)NCC(c1ccco1)N1CCCCC1` (stereo not drawn), the “activity change, negative = growth inhibition” value was -8.25% (inactive).

Consider `COc1cc(C(=O)Nc2ccc(OCc3cc(=O)n4cc(C)sc4n3)cc2)cc(OC)c1OC`, for which the “activity change, negative = growth inhibition” value was -12.9% (inactive).

In the case of `Cc1cc(C)cc(NC(=O)CSc2nc3nccnc3c(=O)n2CCc2c[nH]c3ccccc23)c1`, the Potency is 7.31 µM (active).

For `C=CCNC(=O)c1cc(-c2ccccc2O)on1`, the “activity change, negative = growth inhibition” value was -29% (inactive).

As to `CC(=O)NCCc1ccc(S(=O)(=O)Nc2ccc(C)c(S(=O)(=O)N3CCOCC3)c2)cc1`, the “activity change, negative = growth inhibition” value was -1.29% (inactive).

Regarding `CCOc1ccc(N(CC(=O)NCCc2ccc(OC)cc2)S(C)(=O)=O)cc1`, the “activity change, negative = growth inhibition” value was -11.9% (inactive).

As for `Cc1ccc2nc(CN3CCN(S(=O)(=O)c4ccc(C)c(C)c4)CC3)oc2c1`, the “activity change, negative = growth inhibition” value is -19.3% (inactive).

As to `Cc1nc(NCCN)c(C#N)c2c1COC(C)(C)C2`, the “activity change, negative = growth inhibition” value was -19.8% (inactive).

Regarding `O=C(NC1CC(=O)N(c2ccc(F)cc2)C1)c1cccs1` (stereo not drawn), the “activity change, negative = growth inhibition” value is -16.2% (inactive).

For the molecule `Cc1nn(-c2ccc(N3CCCCC3)nn2)c(C)c1CCC(=O)NCc1ccccc1F`, the “activity change, negative = growth inhibition” value was -9.4% (inactive).

As for `CCOc1ccccc1NC(=O)CCN1CCN(S(=O)(=O)c2ccc(OC)cc2)CC1`, the “activity change, negative = growth inhibition” value was -19.4% (inactive).

For `Cc1cc(C)cc(NC(=O)CSc2ccccc2)c1`, the “activity change, negative = growth inhibition” value is -21.9% (inactive).

As to `COc1cc(/C=C(\C#N)c2nc3ccccc3[nH]2)ccc1O`, the Potency was 23.1 µM (active).

Consider `CCOc1ccc(CN2CCN(CCCc3ccccc3)C(CCO)C2)cc1` (stereo not drawn), for which the Potency is 20.6 µM (active).

Take `CCOc1ccccc1NC(=O)C1CCCN(S(=O)(=O)c2cn(C)cn2)C1` (stereo not drawn): the “activity change, negative = growth inhibition” value is -6.57% (inactive).

With `CC(C)(C)NC(=O)CSc1nnc(NC(=O)CCc2ccccc2)s1`, the “activity change, negative = growth inhibition” value is -17.3% (inactive).

As to `COC(=O)c1cccc(NC(=O)c2cccc(N3C(=O)CCC3=O)c2)c1`, the “activity change, negative = growth inhibition” value is -4.15% (inactive).

For `Cc1ccc(C(=O)NCC(=O)O)cc1S(=O)(=O)N1CCCCC1`, the “activity change, negative = growth inhibition” value is -8.3% (inactive).

On to `O=C(N/N=C/c1ccc([N+](=O)[O-])cc1)C(=O)N1CCCC1`, for which the “activity change, negative = growth inhibition” value was -23.1% (inactive).

Consider `CCOc1ccc(OCC)c(Nc2nc3ccccc3n3nnnc23)c1`, for which the Potency entry was “inactive”.

For `OCCN1CCN(c2nnc(-c3ccccc3)c3ccccc23)CC1`, the “activity change, negative = growth inhibition” value was 9.89% (inactive).

On to `Cc1cc(S(=O)(=O)N2CCOCC2)ccc1OCC(=O)Nc1cccc(C(F)(F)F)c1`, for which the “activity change, negative = growth inhibition” value was -9.35% (inactive).

In the case of `Cc1oc2c(c1C(=O)Nc1ccc(F)c(F)c1)C1=NCCN1C=N2`, the “activity change, negative = growth inhibition” value is -28.4% (inactive).

`Cc1nc2nc(SCC(=O)c3ccccc3)[nH]c2cc1Br`: the “activity change, negative = growth inhibition” value was -19.9% (inactive).

In the case of `O=C1CSC(c2ccc(Cl)cc2)N1` (stereo not drawn), the “activity change, negative = growth inhibition” value is -7.34% (inactive).

For `O=S(=O)(c1ccc(Br)cc1)c1nnn2c1nc(NC1CCCCCC1)c1sccc12`, the “activity change, negative = growth inhibition” value is -5.37% (inactive).

`S=C(NCC1CCCO1)N1CCN(c2ccc(Cl)c(Cl)c2)CC1` (stereo not drawn): the Potency was 20.6 µM (active).

With `CC(=O)C1=C(O)C(=O)N(c2ccc(Br)cc2)C1c1ccc([N+](=O)[O-])cc1` (stereo not drawn), the “activity change, negative = growth inhibition” value was 21.4% (inactive).

For `C=CCNC(=O)COc1coc(CN2CCN(Cc3ccccc3)CC2)cc1=O`, the “activity change, negative = growth inhibition” value is 16.1% (inactive).

Consider `COc1ccc(-c2[nH][nH]c(=O)c2NC(=O)c2ccc([N+](=O)[O-])cc2)cc1`, for which the “activity change, negative = growth inhibition” value is 4.8% (inactive).

As for `CN1CCn2cnc(C(=O)NCC(=O)OC(C)(C)C)c2C1=O`, the “activity change, negative = growth inhibition” value was 3.77% (inactive).

`Cc1c(CCC(=O)N[C@@H](CC(C)C)C(=O)O)c(=O)oc2c(C)c3oc4c(c3cc12)CCCC4`: the “activity change, negative = growth inhibition” value was -5.98% (inactive).

On to `CC(C)Cc1nnc(NC(=O)CN2C(=O)NC3(CCCCC3)C2=O)s1`, for which the “activity change, negative = growth inhibition” value is -3.72% (inactive).

Consider `CC(C)C(c1nnnn1CCc1ccccc1)N1CCN(C(=O)c2ccco2)CC1` (stereo not drawn), for which the “activity change, negative = growth inhibition” value was -16% (inactive).

As for `COc1ccc(CCN2C(=O)c3oc4cc(C)cc(C)c4c(=O)c3C2c2ccccc2F)cc1OC` (stereo not drawn), the Potency was 2.91 µM (active).

Consider `CC(=O)NC1=NN(C(C)=O)C(C)(c2ccc(Cl)s2)S1` (stereo not drawn), for which the Potency is 5.17 µM (active).

`CC1CCN(c2ccc(C(=O)Nc3nnc(C4CC4)s3)cc2[N+](=O)[O-])CC1`: the “activity change, negative = growth inhibition” value is -21.5% (inactive).

For the molecule `CN(C)c1ccc(/C=c2\[nH]c(=O)/c(=C/c3ccc(N(C)C)cc3)[nH]c2=O)cc1`, the “activity change, negative = growth inhibition” value is -15.2% (inactive).

Take `Cc1ccccc1Nc1nn2c(=O)c3ccc(C(=O)NCCc4ccc(Cl)cc4)cc3nc2s1`: the Potency is 14.6 µM (active).

Regarding `CCOC(=O)c1ccc(NC(=O)c2c(NCc3cccs3)sc3c2CCCC3)cc1`, the Potency was 20.6 µM (active).

As for `O=C(NC1CCN(S(=O)(=O)c2ccc(F)cc2)CC1)c1ccccc1`, the “activity change, negative = growth inhibition” value is 6.91% (inactive).

Turning to `c1nc(COc2nsnc2N2CCOCC2)cs1`, the “activity change, negative = growth inhibition” value was -13.8% (inactive).

For `CC1=CC(C)(C)Nc2ccc(OC(=O)CN3C(=O)C4CCCCC4C3=O)cc21` (stereo not drawn), the Potency was 2.31 µM (active).

Take `C=CCNc1nc(N)c([N+](=O)[O-])c(NC2CCCCC2)n1`: the “activity change, negative = growth inhibition” value is -13% (inactive).

As for `CCCCNC(=O)C1CCC(=O)N1CCc1ccccc1` (stereo not drawn), the “activity change, negative = growth inhibition” value was 0.76% (inactive).
